# Compound activity deposited in PubChem BioAssay by National Center for Advancing Translational Sciences (NCATS).
# Vif-APOBEC3F blk: inhibitors of Vif-A3F interaction; HeLa A3F-eYFP + Vif (tagged APOBEC3F with the HIV-1 protein that degrades it), YFP fluorescence increase; Potency, µM (highest dose often 46.1 µM), for the others: at the highest dose activity, negative = active; 0.2% of 390,000 active; also: % of control where 0% means no effect; nearly all actives have a fitted effect of over 65% in size
#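 Fluorescence increase (Ex 488/Em 500-530) after overnight compound treatment at 37 deg C flags inhibition of Vif-driven A3F-eYFP loss in stable HeLa A3F-eYFP/Vif cells seeded overnight beforehand.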
# Epigenetic reg: regulators of epigenetic silencing causing reporter derepression in mouse cells. 0.2% of 280,000 active. murine LDR cells, GFP reporter derepression, 30 h. Potency, µM (titrated, usually from 53.9 µM), for inactives: at the top dose GFP activation, actives largely listed as activators; also: % of control where 0% means no effect; nearly all actives have a fitted effect of over 60% in size
#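 Murine LDR cells carrying a silenced, genomically integrated CMV-driven GFP reporter were exposed to compound for 30 hours at 37 C. After PBS washes, GFP-positive cells (20–120 um objects) were counted by laser-scanning microplate cytometry.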
# GLS inhibitor: glutaminase GLS (human) inhibition | O94925 | GLS enzymatic activity, qHTS titration | Potency, µM (doses to about 45.5 µM), inactives show at the top dose activity change, negative = inhibition, hits mostly inhibitors | 0.21% of 410,000 active; also: % is scaled to controls: 0 for no effect and ±100 for the full control effect
# Target sequence (O94925 whole entry, looked up): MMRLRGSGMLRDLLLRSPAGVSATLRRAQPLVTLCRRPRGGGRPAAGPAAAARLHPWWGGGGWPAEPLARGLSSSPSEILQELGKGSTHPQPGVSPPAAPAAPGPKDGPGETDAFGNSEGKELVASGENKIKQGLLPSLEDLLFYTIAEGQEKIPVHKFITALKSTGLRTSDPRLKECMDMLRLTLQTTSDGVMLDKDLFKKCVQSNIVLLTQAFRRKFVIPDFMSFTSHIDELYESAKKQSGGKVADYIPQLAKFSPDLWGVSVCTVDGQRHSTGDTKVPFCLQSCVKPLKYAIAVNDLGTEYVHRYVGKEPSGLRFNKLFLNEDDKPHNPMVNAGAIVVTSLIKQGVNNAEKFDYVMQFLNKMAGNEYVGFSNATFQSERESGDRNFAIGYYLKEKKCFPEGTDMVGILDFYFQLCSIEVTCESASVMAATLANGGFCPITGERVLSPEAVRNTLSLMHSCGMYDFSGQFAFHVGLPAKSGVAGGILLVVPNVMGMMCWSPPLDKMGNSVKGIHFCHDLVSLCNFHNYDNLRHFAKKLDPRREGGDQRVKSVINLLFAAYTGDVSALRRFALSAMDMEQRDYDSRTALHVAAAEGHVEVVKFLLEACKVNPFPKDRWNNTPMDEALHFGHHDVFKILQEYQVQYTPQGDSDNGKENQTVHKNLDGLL
#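 Read-out is an Amplex red fluorescence increase coupled through glutamate oxidase and HRP, measured before and after 30 min room-temperature incubation. hKGA is in 45 mM KH2PO4 (pH 8.2) with 0.02% Tween-20; glutamine added as 1mM solution.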
# PINK1 modulator: modulators of PINK1 expression. PINK1 immunofluorescence, high-content cytometry, 24 h. Potency, µM (titrated, usually from 76.6 µM), inactives show top-dose activation (PINK1 increase), actives largely listed as activators. 0.2% of 410,000 active; active = well fitted activation curve with a large enough effect; inconclusive = small, poorly fitted or top-dose-only effect; cell line not stated here; also: % of control where 0% means no effect; nearly all actives have a fitted effect of over 65% in size
#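 Stable cell line, 250 cells/well, 12 h attachment; compounds pinned at 5 concentrations, 24 h; CCCP control. Fixed with nuclear dye, primary antibodies 12 h at 10 degrees C, secondary plus cell stain; laser-scanning cytometer read.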
# Vif-APOBEC3G blk: blocks the Vif interaction with human APOBEC3G; Q9HC16; HeLa A3G-eYFP + Vif (tagged APOBEC3G with the HIV-1 protein that degrades it), YFP fluorescence, overnight; Potency, µM (top dose mostly 46.1 µM), without a hit: at the top dose activity, negative = active, hits mostly inhibitors; 0.076% of 410,000 active; AID 602310; also: % is scaled to controls: 0 for no effect and ±100 for the full control effect; nearly all actives have a fitted effect of over 60% in size
#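 Read-out is eYFP fluorescence (Ex 488/Em 500-530) from Vif-expressing HeLa A3G-eYFP cells; more signal means A3G escaped Vif-mediated degradation. Cells plated overnight, compound pinned in, incubated overnight at 37 deg C.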
# * = called active by the depositor; ? = inconclusive; / = no result given. The list is not random: actives were taken first. Their share in the collection is about 0.7%. Unless noted, calls follow the shape of the dose curve; as a rule, active = well fitted curve in the direction sought with a large enough effect; inconclusive = small, poorly fitted or top-dose-only effect, or another doubt; inactive = no such curve, though single readings can be large; an effect the other way counts as inactive or inconclusive. Potency is read from the fitted curve at half-maximal effect.
SMILES,Vif-APOBEC3F blk,Epigenetic reg,GLS inhibitor,PINK1 modulator,Vif-APOBEC3G blk
Cc1nc(C)n(CC(=O)NCC2Cc3cc(-c4cccc(OC(F)(F)F)c4)ccc3O2)n1 (stereo not drawn),/,/,/,-1.0%,/
CCOC(=O)Cn1c(=O)c(-c2ccccc2N)nc2ccccc21,-12.8%,1.0%,-0.8%,1.8%,-3.6%
Cc1ccn2c(NC(C)(C)C)c(-c3cccs3)nc2c1,-10.9%,1.1%,6.31µM*,1.0%,-0.8%
CC(C)CCNC(=O)c1ccc2c(c1)NC(=O)C(CS(=O)(=O)Cc1cccc(Br)c1)N2 (stereo not drawn),11.2µM*,?,1.4%,1.2%,?
COCC1=C(C(=O)OC(C)OC(=O)OC(C)C)N2C(=O)C(NC(=O)/C(=N\OC)c3csc(N)n3)C2SC1 (stereo not drawn),/,/,-2.1%,/,/
CCC(C)NC(=O)CSC1=Nc2ccccc2C2=NC(CC(=O)NCc3ccc(F)cc3)C(=O)N12 (stereo not drawn),-4.6%,-0.2%,10µM*,2.0%,0.5%
CCOC1=C2[C@H](c3ccccc3)N(S(=O)(=O)c3ccc(C)cc3)C(C(C)(C)C)[C@H]2C(C#N)(C#N)C(C#N)(C#N)C1 (stereo partly drawn),/,/,2.24µM*,5.1%,?
COc1ccc(CN2CCOc3ccc(CN4CCC(O)CC4)cc3C2)c(OC)c1OC,/,/,/,-0.6%,/
CCN(CC)c1ccc(NC(=O)c2ccccn2)cc1S(=O)(=O)Nc1ccccc1OC,-17.7%,/,-4.9%,0.2%,-1.2%
O=C(Nc1c(Cl)cc([N+](=O)[O-])cc1Cl)c1cc(Cl)cc(Cl)c1O,/,/,/,14.1µM*,-22.4%
COc1ccc(-c2ccc(C(=O)N3CCc4c(cnc(C)c4CNS(=O)(=O)N(C)C)C3)o2)cc1,/,/,/,-0.5%,/
NNc1ccc([N+](=O)[O-])c2[nH][nH]c(=O)c12,-10.1%,/,7.94µM*,-0.4%,5.1%
COc1ccc(CN2CCCC(n3cc(C(=O)NC4CCCC4)nn3)C2)c2ccccc12 (stereo not drawn),/,/,/,1.4%,/
CC(=O)OCC(=O)[C@@]1(O)[C@H](C)C[C@H]2C3C[C@H](F)C4=CC(=O)C=CC4(C)C3[C@@H](O)CC21C (stereo partly drawn),/,/,-0.8%,/,/
CC(NC(=O)/C(C#N)=C/c1ccc([N+](=O)[O-])o1)c1ccccc1 (stereo not drawn),11.2µM*,/,-2.6%,3.0%,22.4µM*
O=C(CSc1nc2ccc([N+](=O)[O-])cc2[nH]1)NC1CCCCCC1,-12.4%,0.0%,13.8%,14.1µM*,-2.6%
Cc1ccc2c(c1)CN(CCNC(=O)c1cccc(Cn3cccn3)c1)CC(C)O2 (stereo not drawn),/,/,/,-1.0%,/
O=S(=O)(O)OCC1OC(COS(=O)(=O)O)(C2(OS(=O)(=O)O)OC(CO)C(OS(=O)(=O)O)C(OS(=O)(=O)O)C2OS(=O)(=O)O)C(OS(=O)(=O)O)C1OS(=O)(=O)O (stereo not drawn),/,/,4.6%,/,/
CNC(=S)N/N=C(\C)c1ccc(Cl)s1,7.94µM*,0.0%,4.5%,-0.6%,1.3%
Cn1ncc(S(=O)(=O)Cc2ccccc2)c(Cl)c1=O,-3.6%,?,11.2µM*,0.6%,-2.4%
COc1ccc(-c2nc3c(C#N)c[nH]n3c2NC2CCCC2)c(OC)c1,5.0%,2.6%,12.6µM*,2.1%,-9.7%
COc1ccc(N=Cc2c(O)n(-c3cccc(C)n3)c(=O)c3ccccc23)cc1,5.8%,0.0%,-6.6%,2.7%,-4.9%
Oc1c(C=Nc2ccccc2)sc2ccccc12,-11.9%,0.0%,7.0%,-1.2%,?
CC[N+](C)(C)c1ccc(/C=C/c2ccnc3ccccc23)cc1,/,/,/,/,5.9%
CCc1ccccc1NC(=O)c1cnn2c(C(F)(F)F)cc(-c3ccc(OC)c(OC)c3)nc12,?,12.6µM*,-1.8%,-0.2%,2.6%
SMILES,Vif-APOBEC3F blk,Epigenetic reg,GLS inhibitor,PINK1 modulator,Vif-APOBEC3G blk
O=Cc1sc(Nc2ccccc2)nc1Cl,25.1µM*,1.3%,16.7%,3.6%,?
O=C(c1cccnc1)C1CCCN(Cc2ccc3c(c2)CN(C(=O)c2cccs2)CCO3)C1 (stereo not drawn),/,/,/,0.4%,/
c1ccc2c(c1)Cc1cc3ccccc3nc1-2,10µM*,0.0%,-5.4%,6.5%,?
Cc1ccc(O)c(Nc2c3ccccc3nc3ccccc23)c1,?,/,8.91µM*,?,4.3%
COc1cc(/C=C2\C(=N)N3N=CSC3=NC2=O)cc(Br)c1OC(=O)c1ccco1,22.4µM*,1.1%,67.3%,0.1%,?
Cc1c(O)ccc(NC(=O)/C=C/c2ccccc2)c1C,5.2%,0.1%,17.8µM*,2.6%,-1.6%
N=C1S/C(=C\c2ccc(-c3cccc(Cl)c3)o2)C(=O)N1c1nccs1,25.1µM*,?,-9.5%,9.5%,-3.9%
CN(C)c1ccc(NC(N)=S)cc1,1.4%,-3.2%,14.1µM*,3.1%,0.2%
COc1cc(/C=C/C(=O)c2ccc([N+](=O)[O-])o2)ccc1O,?,/,-1.3%,1.6%,?
CCN(CC)c1ccc(NC2CC(=O)N(CCc3ccc(OC)cc3)C2=O)cc1 (stereo not drawn),?,3.55µM*,?,2.24µM*,-6.9%
COc1ccccc1-c1ccnc(-n2ncc(C(=O)NCc3ccncc3)c2C)n1,/,/,/,5.9%,/
S=C(c1cn(CCOc2cccc3ccccc23)c2ccccc12)N1CCCC1,-21.5%,-1.0%,3.4%,28.2µM*,-6.9%
Cc1cnc(-n2ncc(C(=O)NCc3ccncc3)c2C(C)C)nc1-c1ccc(F)cc1,/,/,/,-1.0%,/
CC1(C(=O)O)CCC2(C)CCC3(C)C(=CC(=O)[C@@H]4C5(C)CC[C@H](O[C@H]6O[C@H](C(=O)O)C(O)C(O)[C@H]6O[C@@H]6O[C@H](C(=O)O)C(O)C(O)C6O)C(C)(C)[C@@H]5CCC43C)[C@@H]2C1 (stereo partly drawn),/,/,14.1µM*,/,/
Cc1ccc(NC2=C(Cl)C(=O)c3ccccc3C2=O)cc1,-0.1%,-0.9%,-6.1%,-5.7%,-16.9%
COc1cc(=O)n2c(c1C(=O)N(C)Cc1nccs1)CCN(Cc1c(F)ccc(F)c1F)CC2,/,/,/,0.4%,/
CCCCN(C)CC(O)Cn1cc(/C=C/C(=O)c2ccc(OCC)cc2)c2ccccc21 (stereo not drawn),0.2%,6.2%,7.0%,-2.2%,-18.8%
Oc1ccccc1C=NN1CCCCCC1,13.8%,/,?,3.9%,5.9%
COc1cc(/C=C(\C#N)c2nc3ccccc3[nH]2)ccc1OCc1ccccc1F,22.4µM*,13.0%,3.9%,?,?
Cc1cc(C(=O)NCC2CCC3(CCN(Cc4ccc5ccccc5c4)CC3)O2)n(C)n1 (stereo not drawn),/,/,/,0.7%,/
COCc1ccc(O)c2ncccc12,2.8%,4.47µM*,3.8%,1.0%,10µM*
